# Measurements from PubChem BioAssay (NCI).
# About 83,000 compounds went through this panel and 20% of them were active in at least one assay; those are over-represented in the sample as a whole.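 Compound tested at a single concentration for 48 hours in 96-well plates; a percent growth value below 10 was scored as active.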 Calls of active or inactive are those of the source.
# System: MDA-MB-468 breast
# Assay: NCI-60 one-dose screen, 48 h (100 = growth as untreated, 0 = no growth, -100 = all killed)
# Details: 10 µM unless noted
row,Compound,growth
1,O=S(=O)(Nc1cc(Cl)cc(Cl)c1)c1ccc(-c2cnc(C3CC3)o2)cc1,2.06% (active)
2,COC1CCC(N2C(=O)CNc3ncc(-c4ccc(C(C)(C)O)nc4)nc32)CC1 (centres undefined),-25.2% (active)
3,CC(C)[C@@H]1CC[C@]2(C(=O)NCCCCN=C(N)N)CC[C@]3(C)[C@H](CC[C@@H]4[C@@]5(C)CCC(=O)C(C)(C)[C@@H]5CC[C@]43C)[C@@H]12,10.6% (inactive)
4,O=[N+]([O-])c1cccc(/C=C/c2ccccn2)c1,48.1% (inactive)
5,CC(=O)Nc1nc(C)c(C(=O)NNS(=O)(=O)c2ccccc2)s1,107% (inactive)
6,C#Cc1cccc(Nc2ncnc3ccc(NC(=O)c4ccccc4)cc23)c1,-28.5% (active)
7,COc1cc(-c2nn(-c3cccc(NC(=O)Nc4cc(C(F)(F)F)cc(C(F)(F)F)c4)c3)cc2-c2ccncc2)ccc1Cl,-25.4% (active)
8,COc1ccc(-c2csc(NC(=O)c3ccc(Cc4n[nH]c(=O)c5cccnc45)cc3)n2)cc1,64.2% (inactive)
9,COc1ccc(/C=C2/C(=O)N=C3N2NC(c2ccccc2)=CN3c2ccccc2)cc1,88.9% (inactive)
10,CC(=O)N(N=Nc1ccccc1)c1cccc2ccccc12,84.7% (inactive)
11,CC1(C)C(N)=Nc2cc(OCCCN3Cc4ccccc4C3)c(OCC3CC3)cc21,47.3% (inactive)
12,O=C1Nc2ccc(F)cc2/C1=C\c1nc(-c2ccccc2F)n2ccccc12,69.2% (inactive)
13,COc1ccc(CNc2c3ccccc3nc3ccccc23)cc1F,-18.7% (active)
14,N#CC1=C(N)Oc2c(ccc3cccnc23)C1c1ccccc1 (centres undefined),-7.81% (active)
